A selection: hits, their analogues and other compounds. The true share with any hit is near 19%.
TDP1 cell CPT: growth inhibition of DT40 Tdp1-/-;hTDP1 cells with camptothecin (screen for TDP1 inhibitors); chicken DT40 Tdp1-/-;hTDP1 cells + 20 nM CPT, ATP luminescence, 48 h; Potency, µM (doses to about 46.2 µM), usual class: inhibitors; 420,000 compounds, 12% hits; AID 686979; also: nearly all actives have a fitted effect of over 55% in size
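Chicken DT40 Tdp1-/- cells complemented with human TDP1, 400 cells/well, exposed to compounds plus 20 nM camptothecin for at least 48 h at 37 C; viability read as ATP content by CellTiter-Glo luminescence.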
DT40 TDP1 no CPT: qHTS for Inhibitors of human tyrosyl-DNA phosphodiesterase 1 (TDP1): qHTS in cells in absence of CPT. DT40 Tdp1-/- hTDP1 cells, no CPT, ATP luminescence, 48 h. Potency, µM (top dose mostly 46.2 µM), usual class: inhibitors. 420,000 compounds, 15% hits; also: nearly all actives have a fitted effect of over 55% in size
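Cells were dispensed at 400 per well, compounds added by pin tool, plates incubated ≥48 hr at 37 °C, then CellTiter-Glo added for 30 min at room temperature before luminescence reading. Line: DT40 Tdp1-/- complemented with hTDP1; camptothecin omitted.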
IL-1B inflam inh: blocks inflammasome-driven IL-1 beta release. THP-1 LPS/ATP IL-1B secretion, AlphaLISA, 16 h; hits give low values. 360,000 compounds, 4.7% hits. activity change, % at 57.5 µM. AID 743279; in the data active = activity change below about -50%; inconclusive = mostly about -30% to -49%
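Secreted IL-1B measured by AlphaLISA bead assay after 16 h compound exposure of THP-1 cells; compounds (final up to 57.5 uM) added 1 h before LPS (250 ng/mL) and ATP (1.25 mM) stimulation; lower signal means less secretion.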
HT1080NT lethal: kills 2HG-producing HT-1080-NT fibrosarcoma cells | HT-1080-NT fibrosarcoma viability, CellTiter-Glo ATP luminescence, 48 h | Potency, µM (series often up to 46.1 µM), most hits filed as cytotoxic | AID 686970 | 360,000 compounds, 1.6% hits;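 also: NT is the 2HG producing partner of a matched IDH1 knockdown line; nearly all actives have a fitted effect of over 55% in size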
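Fibrosarcoma NT cells, 750 per well in 5% FBS RPMI, were exposed to compound for 48 hours. Viability: CellTiter-Glo luminescence.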
HT1080 IDH1KD tx: kills HT-1080 cells with IDH1 knockdown; HT-1080 IDH1 knockdown viability, ATP luminescence, 48 h; 360,000 compounds, 2% hits; Potency, µM (highest dose often 46.1 µM), usual class: cytotoxic
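Luminescent ATP read-out (CellTiter-Glo, 10 min at room temperature) after 48 h compound exposure at 37 °C gave viability of IDH1-knockdown HT-1080 cells. Activity was normalised to DMSO and cell-free wells, then fitted as concentration-response curves.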
Each line names hits and unclear results; the compound was inactive in the other large screens. Unless noted, calls follow the shape of the dose curve; as a rule, active = well fitted curve in the direction sought with a large enough effect; inconclusive = small, poorly fitted or top-dose-only effect, or another doubt; inactive = no such curve, though single readings can be large; an effect the other way counts as inactive or inconclusive.

CCOc1ccc(S(=O)(=O)c2cn(Cc3ccccc3C)c3ccc(OC)cc3c2=O)cc1	TDP1 cell CPT 14.6µM, DT40 TDP1 no CPT 11.6µM (no result: IL-1B inflam inh, HT1080NT lethal, HT1080 IDH1KD tx)
CC1=CC2=NC(=O)C(c3ccccc3)C(=O)N2C=C1 (stereo not given)	none
Cc1ccccc1N1C(=O)c2cccc([N+](=O)[O-])c2C1=O	IL-1B inflam inh inconclusive, HT1080 IDH1KD tx inconclusive
CC(C)(C)c1ccc(C(=O)N2CCC2(C)C(=O)NCc2ccc3c(c2)OCO3)cc1 (stereo not given)	TDP1 cell CPT 12µM, DT40 TDP1 no CPT 9.2µM, HT1080 IDH1KD tx inconclusive
CN(C(=O)c1ccc(NC(=O)Cc2ccc(NC(=O)C3CCCN(C(=O)CCc4ccccc4)C3)cc2)cc1)C1CC1 (stereo not given)	TDP1 cell CPT inconclusive, DT40 TDP1 no CPT 13µM
COc1cccc(CNC(=O)Cn2c(=O)n3nc(-c4cccc(C)c4)nc3c3ccccc32)c1	TDP1 cell CPT 16.4µM, DT40 TDP1 no CPT 14.6µM (no result: IL-1B inflam inh, HT1080NT lethal, HT1080 IDH1KD tx)
Cc1cc(C)c(S(=O)(=O)N2CCC3(CC2)OCCN3S(=O)(=O)c2cccs2)c(C)c1	TDP1 cell CPT inconclusive, DT40 TDP1 no CPT 23µM
CCCCCCCNC(=O)C1(CC2CC(c3cccc(Br)c3)=NO2)CCN(C(=O)C2CCCC2)CC1 (stereo not given)	TDP1 cell CPT 21µM, DT40 TDP1 no CPT inconclusive
COc1cc(OC)c2c(-c3ccccc3)cc(=O)oc2c1C(CC(=O)N1CCCC1)c1ccc2c(c1)OCO2 (stereo not given)	TDP1 cell CPT inconclusive, DT40 TDP1 no CPT 20.6µM, IL-1B inflam inh inconclusive
CCCCNC(=O)C1(C)CCN1C(=O)c1oc2ccccc2c1C (stereo not given)	TDP1 cell CPT inconclusive, DT40 TDP1 no CPT inconclusive
COC(=O)C1=CN(c2ccc(OC)cc2OC)C(N)=C(C#N)C1c1cccc([N+](=O)[O-])c1 (stereo not given)	TDP1 cell CPT 0.37µM, DT40 TDP1 no CPT 0.33µM, HT1080NT lethal inconclusive, HT1080 IDH1KD tx inconclusive
Nc1ccccc1Nc1cc(-c2ccccc2)[nH]n1	DT40 TDP1 no CPT 13µM, IL-1B inflam inh -94, HT1080NT lethal inconclusive, HT1080 IDH1KD tx inconclusive
C[C@H](O)[C@@H]1CN2CCc3c([nH]c4ccccc34)[C@@H]2C[C@@H]1N(C)Cc1cc(Cl)cc(Cl)c1	TDP1 cell CPT inconclusive, DT40 TDP1 no CPT 23µM
CCOC(=O)Cc1csc(NC(=O)Cc2ccccc2)n1	DT40 TDP1 no CPT inconclusive
Cc1cc(C)cc(Oc2ccccc2C=O)c1	TDP1 cell CPT 5.8µM, DT40 TDP1 no CPT 4.6µM, HT1080 IDH1KD tx inconclusive
CCOc1ccc(CCNc2ncnc3onc(C)c23)cc1OCC	TDP1 cell CPT 2.9µM, DT40 TDP1 no CPT 2.1µM (no result: IL-1B inflam inh, HT1080NT lethal, HT1080 IDH1KD tx)
Cc1c(NC(=S)N/N=C/c2cccc(O)c2)c(=O)n(-c2ccccc2)n1C	none
CC(C)=CCC/C(C)=C/CNC(=O)C[C@H]1C[C@H](C(=O)N2CCCCC2)[C@@]2(CCc3ccccc3)c3[nH]c4cc(-c5ccco5)ccc4c3CCN2C1=O	TDP1 cell CPT inconclusive, DT40 TDP1 no CPT inconclusive
Cc1ccc(S(=O)(=O)N2CCC[C@H]2C(=O)Nc2ccc(F)cc2C)cc1	TDP1 cell CPT inconclusive
COc1ccc(NC(=O)c2ccc3c(c2)OCCO3)cc1OC	none
Cc1ccc(OCC(O)CN2CCN(CC(O)COc3ccc(C)cc3)CC2)cc1 (stereo not given)	DT40 TDP1 no CPT inconclusive
Cc1cccnc1C(NC(=O)C1CCN(Cc2ccc(Cl)cc2)CC1)c1ccc(F)cc1 (stereo not given)	TDP1 cell CPT 25.9µM, DT40 TDP1 no CPT 20.6µM, IL-1B inflam inh inconclusive, HT1080NT lethal inconclusive, HT1080 IDH1KD tx inconclusive
COc1ccc(/C=N/NC(=O)c2cccnc2)c2ccccc12	none
CN1C2CCC1/C(=C\c1ccccc1F)C(=O)/C2=C/c1ccccc1F	TDP1 cell CPT inconclusive, DT40 TDP1 no CPT inconclusive, IL-1B inflam inh -101, HT1080NT lethal inconclusive, HT1080 IDH1KD tx 12µM
C=C1C=C(C(F)F)n2ncc(C(=O)NC(C)CC)c2N1 (stereo not given)	none (no result: IL-1B inflam inh, HT1080NT lethal, HT1080 IDH1KD tx)
COc1ccc2nc(NC(=O)c3ccccc3C(=O)O)sc2c1	none
O=C([C@H]1O[C@@H](n2ccc(=O)[nH]c2=O)[C@H](O)[C@@H]1O)N1CCC(F)(F)CC1	HT1080NT lethal inconclusive
Cc1cc(-n2c(C)cc(C(=O)CN3C(=O)C(=O)N(C)C3=O)c2C)no1	none
Cc1ccc(NS(=O)(=O)c2csc(C(N)=O)c2)cc1C	TDP1 cell CPT inconclusive, DT40 TDP1 no CPT 21µM
CC(C)c1ccccc1NC1=CC(=O)CC(C)(C)C1	none
